Screening data from PubChem.
Sampled rows, rich in hits. Any-hit rate of the full collection: about 1.5%.
miR-122 sensor: blocks miR-122 activity in Huh7 sensor cells. actives 0.3% (n = 340,000). activation (reporter increase), % at 12.5 µM. AID 602342. Huh7 miR-122 Renilla luciferase sensor, 48 h; neutral wells = 0, positive control = 100;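 active means mean replicate activation score at least 90 and every replicate individually at or above 90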;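 further: higher luciferase means less miR-122 activity so hits act as miR-122 inhibitors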
Casp6 inh: caspase-6 (human) enzyme inhibition; inhibition, % at 12.5 µM; actives 0.53% (n = 350,000); purified caspase-6, Z-VEID-R110 cleavage fluorescence; AID 686996;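 active means mean inhibition across replicates at least about 35%, with every replicate also reaching that limit, limit read from the data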
RAD52 inh: inhibitors of human RAD52 DNA annealing | actives 0.46% (n = 360,000) | recombinant RAD52 DNA annealing, FRET fluorescence | P43351 | AID 651710 | inhibition, % at 18.7 µM;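 active means every replicate showing at least 50% inhibition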
Target sequence (P43351 whole entry, looked up): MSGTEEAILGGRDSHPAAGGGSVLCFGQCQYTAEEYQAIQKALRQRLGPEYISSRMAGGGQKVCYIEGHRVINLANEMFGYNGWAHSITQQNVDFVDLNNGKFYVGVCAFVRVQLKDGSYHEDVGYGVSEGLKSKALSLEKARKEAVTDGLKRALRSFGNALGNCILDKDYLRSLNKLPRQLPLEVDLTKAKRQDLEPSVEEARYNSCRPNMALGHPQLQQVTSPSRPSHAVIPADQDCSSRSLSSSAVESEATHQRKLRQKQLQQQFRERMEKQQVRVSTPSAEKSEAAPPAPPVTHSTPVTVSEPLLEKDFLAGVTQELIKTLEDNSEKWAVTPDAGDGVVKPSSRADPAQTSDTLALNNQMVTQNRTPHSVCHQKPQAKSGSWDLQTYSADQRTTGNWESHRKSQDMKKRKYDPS
NSD2 HMT inh: blocks human histone methyltransferase NSD2 | O96028 | NSD2 peptide methylation, AlphaScreen, 120 min | inhibition, % at 12.5 µM | actives 0.54% (n = 310,000); in the data active means inhibition above about 50%
MLL AF4-AF9 inh: MLL-AF4/AF9 protein interaction inhibition; inhibition, % at 10 µM; P42568; actives 0.47% (n = 350,000); AlphaScreen, biotin-AF4 peptide binding to FLAG-AF9;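 active means every replicate reaching a set inhibition limit, whatever the replicate mean, cut at about 25% in these data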
Of the large screens only hits and unclear results are named; the others gave an inactive call; ! = not active in a repeat; [ ] = dose if it differs, or a comment.

CCOC(=O)c1c(NCC2CCCO2)c2ccccc2[nH]c1=O (configuration not stated)	none (no result: Casp6 inh, RAD52 inh, MLL AF4-AF9 inh)
CC1=NN(c2ccc(C(=O)O)cc2)C(=O)/C1=C\c1ccc(OC(=O)c2cccs2)cc1	Casp6 inh 52.2 (no result: miR-122 sensor)
COCCN(C(=O)Cc1cccs1)C(C(=O)NCc1ccc(OC)cc1)c1ccc(C)cc1 (configuration not stated)	none (no result: Casp6 inh, RAD52 inh, NSD2 HMT inh, MLL AF4-AF9 inh)
O=C(NCC1CCCO1)C(c1cccs1)N(C(=O)Cn1nnc(-c2cccs2)n1)C1CCCC1 (configuration not stated)	none (no result: Casp6 inh, RAD52 inh, MLL AF4-AF9 inh)
Nc1c(/C=C2/C=CC(=O)C(O)=C2)c(=O)nc2sc(CC(=O)N3CCCCC3)nn12	Casp6 inh 83, NSD2 HMT inh 142
COc1ccccc1N1CCN(Cc2cc(Br)c(O)c3ncccc23)CC1	MLL AF4-AF9 inh 27 (no result: NSD2 HMT inh)
COc1cccc(CN2C[C@@H]3N[C@H](C2)C3c2ccc(-c3ccccc3F)cc2)c1 (some centres not stated)	RAD52 inh 64.0! (no result: miR-122 sensor, NSD2 HMT inh)
CCOc1cc(N2CCOCC2)c(OCC)cc1NC(=O)c1cc(S(=O)(=O)N2CCOCC2)ccc1Cl	none
Cc1ccc(NC(=O)c2sc(C)nc2C)c(C)c1	Casp6 inh 51 (no result: miR-122 sensor)
CO[C@@H]1CN(C)C(=O)c2ccc(NC(=O)NC(C)C)cc2OC[C@H](C)N(CCC(F)(F)F)C[C@@H]1C	none (no result: NSD2 HMT inh)
Brc1ccc(N/N=C(/N=Nc2nn[nH]n2)c2ccccc2)cc1	MLL AF4-AF9 inh 41 (no result: miR-122 sensor)
O=C1CC(C(=O)Nc2ccccc2)C2(CCCCC2)O1 (configuration not stated)	none (no result: Casp6 inh, RAD52 inh, NSD2 HMT inh, MLL AF4-AF9 inh)
O=C(O)CCCN1C(=O)/C(=C\c2ccc(-c3nc4ccccc4s3)o2)SC1=S	Casp6 inh 43
CC1CCCCC1NC(=S)Nc1ccc(SC(F)F)cc1 (configuration not stated)	miR-122 sensor 115 (no result: Casp6 inh, RAD52 inh, MLL AF4-AF9 inh)
O=[N+]([O-])c1cc(Cl)ccc1N1CCN(c2cccc(C(F)(F)F)c2)CC1	none (no result: Casp6 inh, RAD52 inh, MLL AF4-AF9 inh)
COc1ccc(NS(=O)(=O)c2cc(NC(=O)c3ccc(=O)[nH]c3)ccc2C)cc1	miR-122 sensor 100
O=S(=O)(NCCOCC(F)(F)C(F)F)c1ccc2oc3ccccc3c2c1	miR-122 sensor 107 (no result: Casp6 inh, RAD52 inh, MLL AF4-AF9 inh)
N#CCCN(C(=O)CN1C(=O)NC2(CCCC2)C1=O)c1ccccc1F	none (no result: Casp6 inh, RAD52 inh, MLL AF4-AF9 inh)
COc1cc(/C=C(\C#N)C(=O)Nc2cccc(C(=O)O)c2)ccc1OCc1ccc(C)cc1	none
CC(=O)NC1=C(N(C)C2CCS(=O)(=O)C2)C(=O)c2ccccc2C1=O (configuration not stated)	NSD2 HMT inh 107
COc1ccc(S(=O)(=O)Nc2ccc3c(c2)C(=O)N([C@@H](C)CO)C[C@@H](C)[C@H](CN(C)C(=O)Cc2ccccc2)OCCCC[C@H](C)O3)cc1	none (no result: NSD2 HMT inh)
COCC(=O)Nc1cc(C)cn(Cc2ccccc2Cl)c1=O	none
C[C@H]1CN([C@@H](C)CO)C(=O)c2cc(-c3ccc(C#N)cc3)cnc2O[C@H]1CN(C)Cc1cncnc1	none (no result: miR-122 sensor, Casp6 inh, RAD52 inh, NSD2 HMT inh)
COCC(=O)Nc1ccc2c(c1)[C@H]1C[C@@H](CC(=O)NCc3ccc(-c4ccccc4)cc3)O[C@H](CO)[C@H]1O2	none (no result: NSD2 HMT inh)
C=CCNC(=O)/C(C#N)=C/c1cn(-c2ccccc2)nc1-c1ccc(OC)c([N+](=O)[O-])c1	miR-122 sensor 147.3 (no result: Casp6 inh, RAD52 inh, MLL AF4-AF9 inh)
COc1ccc(N(C)S(=O)(=O)c2cccc(C(=O)NCC(c3cccs3)N(C)C)c2)cc1 (configuration not stated)	Casp6 inh 40 (no result: miR-122 sensor)
Cc1ccc(S(=O)(=O)Nc2ccc3nc(C)sc3c2)cc1	none (no result: Casp6 inh, RAD52 inh, MLL AF4-AF9 inh)
CCOC(=O)N1C/C(=C\c2ccccc2)C(=O)/C(=C/c2ccccc2)C1	none
CN1CC(c2ccccc2Cl)C2(COc3ccccc3C2=O)C12C(=O)Nc1ccccc12 (configuration not stated)	miR-122 sensor 116.5 (no result: Casp6 inh, RAD52 inh, MLL AF4-AF9 inh)
